Laboratory results taken from PMC8769072, “Proteome‐scale mapping of binding sites in the unstructured regions of the human proteome” (Molecular Systems Biology, 2022).

The binders below were run against EPS15 121-215, P42566.
EPS15 121-215, P42566, sequence (P42566 121-215): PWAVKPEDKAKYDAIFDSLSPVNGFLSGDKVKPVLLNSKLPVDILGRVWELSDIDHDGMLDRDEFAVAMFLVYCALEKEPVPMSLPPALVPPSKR

Selected by phage display, active:
LNQGNPFIATSGPGHL [CHD7, Q9P2D1] confidence 2
NPFLPYISDTGTTPPE [DRAM1, Q8N682] confidence 4
NPFTTLTDRELEEYRR [ADD1, P35611] confidence 3
SNPFMTGAPTGQFPTG [AGFG1, P52594] confidence 3
NPFSAAPAATTVVQTH [SAP130, Q9H0E3] confidence 3
GLNPFGDSTHAAAAAA [ZIC3, O60481] confidence 2
TPSEAERWLEEVSQVA [NUMBL, Q9Y6R0] confidence 3
NPFVPSMPAAPPTLPL [DENND1A, Q8TEH3] confidence 2
NPFSVSNPNPLLPSPA [RBM20, Q5T481] confidence 2
LNPFLTKSSGDVHLSI [PICALM, Q13492] confidence 4
NPFSVHTATAVPSGKI [POLA1, P09884] confidence 3
GGNPFASVGSSSSSGE [UBQLN2, Q9UHD9] confidence 2
NPFNSSKLPEGHSSQQ [SYTL2, Q9HCH5] confidence 2
EFGPENPFRTQQMAAP [CDC40, O60508] confidence 4
DSPGLNASNPFTQLER [DLGAP5, Q15398] confidence 2
GNPFMGVSATAVSSSS [CHD8, Q9HCK8] confidence 2
ELTGEKFLEMANPNVA [MACF1, Q9UPN3] confidence 2
NPFLNGNVPVMPSLDE [SH3BP4, Q9P0V3] confidence 4
DMESDIRSWELFLSNV [TTC3, P53804] confidence 2
TPLMNPFRLENVTVSE [TMEM114, B3SHH9] confidence 4
QSWLSATLSLATDTMR [MYO18B, Q8IUG5] confidence 2
DVGLGINPFADGMGAF [ZIC1, Q15915] confidence 3
LNPFEVLQIDPEVTDE [DNAJC8, O75937] confidence 3
QGRPVSVWDVLFSSYL [EPPK1, P58107] confidence 3
VNPFAQETLFVGNDQV [TMEM108, Q6UXF1] confidence 3
NPFLVAAQDSETDYVT [RTN4, Q9NQC3] confidence 2

These binders were tested against KEAP1 321-609, Q14145.
KEAP1 321-609, Q14145, sequence (Q14145 321-609): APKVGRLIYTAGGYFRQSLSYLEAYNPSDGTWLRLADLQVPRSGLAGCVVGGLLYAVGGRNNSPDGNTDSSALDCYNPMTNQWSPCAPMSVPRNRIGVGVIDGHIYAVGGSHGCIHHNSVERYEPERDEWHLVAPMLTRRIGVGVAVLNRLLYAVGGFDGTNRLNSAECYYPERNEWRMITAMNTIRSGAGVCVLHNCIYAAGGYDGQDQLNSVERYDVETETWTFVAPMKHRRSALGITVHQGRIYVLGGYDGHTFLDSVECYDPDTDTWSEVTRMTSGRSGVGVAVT

Selected by phage display, active:
VEKDKVTGETRVLSST [PALM, O75781] confidence 2
GGIIDPSTGERFPVTD [PLEC, Q15149] confidence 4
FALEYEADSGEVTSVI [C2orf68, Q2NKX9] confidence 2
REHNPESGEEVVTLLE [ZBED9, Q6R2W3] confidence 2
TTWLHPVTGEAVVTGH [PLEKHA5, Q9HAU0] confidence 2
